# Experimental data published in the supplement of paper PMC6555819.
# What was measured:
# Experiment in all cases: PBM binding z-score (relative to random genomic background probes); higher = stronger binding; sequences stand for … in GC…GCGATTGACAGCGTAGAATGAAGG
# [1] = system: FXR:RXRa (NR concentration 270 nM, RXRa partner concentration 90 nM)
# Summary of the method: (§1)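 Binding buffer was PBS pH 7.4 with 2% milk, 0.02% Triton X-100, 1 mM DTT, 0.2 mg/mL BSA and 0.4 mg/ml salmon testes DNA. In it, ligand-free nuclear receptor dimers were incubated 1 h on custom Agilent 4×180K protein-binding microarrays carrying double-stranded probes. Antibodies against each partner (one per run) detected binding, and z-scores were calculated against random background probes after regression normalization of scanned fluorescence.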
# [2] = system: LXRa:RXRa (NR concentration 270 nM, RXRa partner concentration 90 nM)
# Summary of the method: as §1
# [3] = system: LXRa homodimer (NR concentration 270 nM)
# Summary of the method: as §1
# [4] = system: LXRb:RXRa (NR concentration 270 nM, RXRa partner concentration 90 nM)
# Summary of the method: as §1
# [5] = system: LXRb homodimer (NR concentration 270 nM)
# Summary of the method: as §1
# [6] = system: PPARa:RXRa (NR concentration 270 nM, RXRa partner concentration 90 nM)
# Summary of the method: as §1
# [7] = system: PPARg:RXRa (NR concentration 180 nM, RXRa partner concentration 90 nM)
# Summary of the method: as §1
# [8] = system: PPARg:RXRa 270nM:90nM, anti-RXR (NR concentration 270 nM, RXRa partner concentration 90 nM)
# Summary of the method: as §1
# [9] = system: PPARg:RXRa 30nM:10nM, anti-RXR (NR concentration 30 nM, RXRa partner concentration 10 nM)
# Summary of the method: as §1
# [10] = system: PPARg:RXRa 90nM:30nM, anti-RXR (NR concentration 90 nM, RXRa partner concentration 30 nM)
# Summary of the method: as §1
Sequence,PBM binding z-score [1],PBM binding z-score [2],PBM binding z-score [3],PBM binding z-score [4],PBM binding z-score [5],PBM binding z-score [6],PBM binding z-score [7],PBM binding z-score [8],PBM binding z-score [9],PBM binding z-score [10]
TAGCCTAGGTCAGATCGGGTCAGTATACGCTATA,2.96,2.75,0.202,2.43,-0.00739,2.8,1.19,1.5,0.171,1.08
TTACCAGGGTGAGCTGAGGTCGTTGATCCAACTC,1.3,1.44,-0.264,0.797,-1.42,1.87,0.186,1.08,-0.0751,0.766
ATACCAAGGTGATCGTGAGGTCCTTGATACTAAC,0.569,-0.0765,-0.204,0.177,-0.319,0.562,0.44,0.0314,-0.102,-0.134
TGTCAAAGTTCAAAGGTAAGGTAAGTATCCACAC,7.21,6.56,4.78,4.45,1.75,5.46,8.72,7.6,5.24,7.45
CAAACTAGGTCTCGAAAGGTCAAAGTCGAATGAC,4.95,5.78,5.59,5.49,1.63,5.51,5.33,5.32,2.94,4.72
GCTGCTAGATCAGGTTGGTCAGCTAACGGGTACG,-0.615,-0.876,-0.323,-0.953,-0.822,-1.19,-0.285,-1.02,-0.624,-0.926
CGTCAAAGTTCAAGGTAACGAAACAGAAAGCAGC,6.35,5.77,2.25,3.3,0.914,4.7,4.6,5.48,2.22,4.42
TCTTGTAGATCAACAGGAGGTTAAGAAGGATCGA,0.614,0.955,0.0858,0.854,-0.55,1.34,0.000249,1.23,2.58,1.73
AGATTGAGGTTATACGTAGATCAGGGAAGAAAGT,1.82,1.79,0.26,1.37,0.202,2.91,1.21,1.56,0.644,1.05
CCCAGCAGGCCAATCTGGGTCACTCAAGGCTTGA,0.369,1.43,-0.513,0.944,-1.13,3.19,1.76,2.13,-0.161,1.13
CGGACGAGGGCATGAGTTGATAGCAAATGCCGAT,0.265,0.0809,-0.262,-0.154,-0.96,1.01,0.992,0.682,-0.202,0.196
TCATATAGGTAAATAGGTGAAAGTCCGTAAGTTA,1.38,1.32,0.298,1.06,-0.103,3.79,5.17,5.12,4.83,5.34
ATCTCTCGGTAAAAGTTCAGTGAATCCCGAGGAT,0.576,1.16,1.29,1.07,1.12,2.92,3.81,5.71,3.76,6.34
AGTCAAAGTTCATCTAGGAAACGTAAGATATGCT,6.71,5.87,4.88,3.9,2.09,4.85,6.43,6.21,3.53,5.16
CAAACTAGGTCACTGAGGTCAAAGTCCGTGCGTA,6.44,5.9,5.56,5.66,1.56,6.2,9.39,7.91,5.72,7.61
ATCGGAAGGTCGAAGGTGAGTATACCCACCCGAA,2.14,1.54,-0.0479,1.23,-0.0206,3.18,3.05,3.84,1.55,3.07
AGAATGAGGATATTAAGATCAGGGAATTGCGGTC,-0.251,-0.424,0.0165,-0.53,-0.355,-0.323,0.311,-0.0295,-0.0325,-0.182
ACTATTAGTTGACTTTGGGCAACCGATACGACGC,0.0915,0.0714,0.0306,0.155,0.67,-0.00502,0.965,0.394,0.326,0.537
ACTTACGGGTCAACGAGATTATAGCACGCGTATA,6.86,4.16,0.415,3.82,1.09,5.71,5.29,5.21,2.2,4.07
CGAACTAGGTCATCCAGCACAGTGAATACATTGA,4.05,2.64,0.684,2.07,0.124,4.78,7.47,6.28,3.93,5.81
TCTATTGGTTGAAGGGCAACCGACGAGTCCGTTT,0.476,0.767,0.01,0.546,0.657,1.23,0.669,2.98,3.37,3.23
ATCTATAGGTAAAAGTTCAGTGAATCCCGAGGAT,0.696,1.58,1.09,1.06,0.602,3.99,6.8,6.94,5.53,7.36
CCTGCTGGGCCATCAGGTCATTGATATCAACGTT,1.15,0.86,0.504,1.18,-0.89,1.73,0.432,1.06,-0.123,0.467
ATATGTAGGTTAGCGGGTCATTCAGTTTGCGCAT,2.01,2.27,0.947,2.45,0.826,4.33,6.81,5.6,3.1,5.16
AATACAGGGTCACTAGGCCAGAGTCGGTACGAAT,6.27,4.74,0.695,3.82,0.88,5.61,8.1,6.36,3.03,5.2

Sequence,PBM binding z-score [1],PBM binding z-score [2],PBM binding z-score [3],PBM binding z-score [4],PBM binding z-score [5],PBM binding z-score [6],PBM binding z-score [7],PBM binding z-score [8],PBM binding z-score [9],PBM binding z-score [10]
TATGCAGGGTCAAAGGCCAGAGTACGAATGTCGA,7.19,5.51,1.34,4.46,0.828,6.1,7.42,6.8,4.59,6.57
CCTGCTAGGTCATGGGCAGCTAATCTACAGTATG,4.12,2.55,-0.0623,1.29,-0.864,3.72,2.82,3.2,0.94,1.97
GTTAGCAGGCCATTTGGGTCACTCAATGACGGGC,0.439,0.0472,-0.523,0.205,-0.589,1.36,0.776,0.698,-0.489,0.0806
TCTTGTAGATCAAGCAGGTTAAGACAGCCTGAGT,0.233,0.271,-0.132,0.33,-0.3,0.76,0.0477,1.3,2.29,1.76
TTACCAATGTGAAAGGTCGTTGATGCACGCCTTG,1.7,2.12,0.874,1.91,0.227,3.26,4.36,5.96,3.68,6.14
TCTGCTTGGTCAGTTGGTCAGCTAACGAGCTGCC,-0.433,-0.4,-1.02,-0.763,-0.0318,-0.161,-1.11,0.771,1.04,0.933
TCTGCTAGGACAGTTGGTCAGCTAACGAGCTGCC,-0.435,-0.527,-0.541,-0.91,-0.315,-0.722,-0.522,-0.161,0.654,0.296
TCTATTAGTTGAGTAGGGCAACCGAAACAGCGGA,0.117,-0.0688,-0.201,0.0431,0.0555,0.964,0.351,1.65,3.14,2.23
CCAGACAGGTGAAAGGTAACACAGTCTGGTACGC,0.883,0.799,-0.29,0.919,-0.313,3.54,5.85,6.13,4.72,6.42
TAGCCTAGGTCATTGGGCCAGTATGGTACGCATC,4.05,3.25,0.37,2.07,0.231,3.63,3.54,3.7,0.478,2.47
CAGACTAGGTCACCGGAAGGTCAAAGTCCGCATG,5.95,5.63,4.26,5.14,0.786,5.42,7.82,7.03,3.63,6.35
CGTCCAAGGTCAATACTAGGTCAGTGAAAGCATT,6.7,5.42,3.65,4.71,1.55,5.33,4.52,4.7,2.1,3.73
TGTTGTAGATCAATAGAGGTTAAGAAAGTGCGCT,1.03,3.59,1.16,1.94,1.01,1.63,0.0938,0.944,0.473,0.795
ACTGGCAGGCCAAGGGTCACTCAAGATTAGTCCG,2.36,2.55,-0.0676,2.36,-0.732,3.88,5.21,5.21,3.1,5.1
ACTATTAGTTGACTGAGGGCAACCGATACGACGC,0.492,0.678,0.199,0.459,0.656,0.506,0.804,0.0428,0.173,0.117
CCTACTGGGCCATTCAGAAGTCATTGATCATATG,-0.391,-0.415,-0.186,-0.497,-0.171,0.968,0.302,0.341,-0.166,-0.00895
AGAACGAGGGCACGCGGAGTTGATAGCAGAGTAG,0.925,0.696,-0.442,0.259,-1.01,2.58,2.36,1.91,0.448,1.26
TCTTGTAGATCAATGGAGGTTAAGAAAGTGCGCT,0.901,2.8,0.173,1.3,-0.0128,1.52,-0.31,1.5,2.83,2.18
TCTTGTAGATCCATAGAGGTTAAGAAAGTGCGCT,0.485,3.32,-0.138,1.43,0.453,1.16,-0.272,1.18,2.32,1.65
CCTGACGGGTCAAGGTTATAGCACGGGTGGTACG,4.36,2.88,0.0717,2.21,-0.369,4,2.54,2.92,0.472,1.61
TCTGCTAGGTCAACGATAGTCAGCTAATCTGCTA,3.23,2.35,-0.23,1.4,-0.0504,3.14,2.53,3.15,1.95,2.82
TTAATGAGGTTATAAGATCAGGGAACGTTGCAAA,1.87,1.75,0.416,1.58,0.291,3.04,1.96,2.7,1.97,2.32
CATGCTAGGTCAATGGTCAGCTAAAGCAGCTCGC,3.18,2.65,0.2,1.38,0.174,3.04,4.43,4.63,2.27,4.38
TATTGTAGATCAATAGAGGTTAAGAAAGTGCGCT,0.833,3.7,0.984,1.79,0.902,1.97,0.757,0.86,0.535,0.718
